Data on 13 compounds can be found in PubChem BioAssay (NCATS).

Inconclusive results are not listed. Calls of active or inactive are those of the source. Calls follow the shape of the dose curve; as a rule, active = well fitted curve in either direction with a large enough effect (not every such curve was filed as active); inconclusive = small, poorly fitted or top-dose-only effect, or another doubt; inactive = flat fitted curve, though single readings scatter.
% is scaled to controls: 0 for no effect and ±100 for the full control effect.

The assay has as its target Mitogen-activated protein kinase 10 (Mus musculus) (UniProt Q61831). Put plainly: JNK3 AlphaScreen Assay (AID 530).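 Also: kinase came from lysate of stimulated human HepG2 cells; signal reports phosphorylation of biotinylated GST-cJun 1-79 at Ser73 with 10 µM ATP.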 Particulars: JNK3 lysate, c-Jun phosphorylation; series mostly up to 57.1 µM; activity change, negative = inhibition: at the top concentration. Put shortly: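 qHTS titrations with 15 min compound pre-incubation before adding ATP (10 uM final). Read-out: AlphaScreen of Ser73-phosphorylated biotin-GST-cJun using HepG2 lysate JNK3 activated by IL-1β and TNFα.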
On the technique in general: In Alpha technology, singlet oxygen from a donor bead excites a nearby acceptor bead.
As for `COC(=O)[C@H]1C[C@@H]1[C@H](N)c1ccccc1`, the “activity change, negative = inhibition” value was 3.56% (inactive).
As for `CC(=O)N1CC=CC1(CC(C)C)C(=O)NCc1ccccn1` (stereo not drawn), the figure is 4.39% (inactive); as for `CCCC[C@H]1C[C@@H]1[C@@H]1N(C(C)=O)[C@H](c2cccc(OC)c2)CC12CC2`, 12.5% (inactive); as for `COC(=O)[C@@]1(Cc2ccc(OC)cc2)[C@H]2c3cc(C(=O)N(C)C)n(Cc4ccc(S(C)(=O)=O)cc4)c3C[C@H]2CN1C(=O)c1ccccc1`, -28.3% (inactive).
As for `COc1ccc(CNC(=O)[C@H]2C[C@@H]2[C@H](NP(=O)(c2ccccc2)c2ccccc2)c2ccccc2)cc1OC`, the figure is -9.2% (inactive); as for `COC(=O)C1(CC(C)C)C=C2C(=C(C)C(=O)C2C)CN1` (stereo not drawn), 2.04% (inactive); as for `CCCC[C@@H]1C[C@H]1C(NC(=O)c1ccccc1)c1ccc(C(=O)OC)cc1` (stereo partly drawn), 6.87% (inactive).
`CCCC[C@@H]1C[C@H]1C(NC(=O)c1ccccc1)c1ccc(C(F)(F)F)cc1` (stereo partly drawn): the “activity change, negative = inhibition” value was 23% (inactive).
As for `C[C@@H](C(=O)NCc1ccccc1)[C@@H]1C[C@@]1(C)[C@@H](NC(=O)OCc1ccccc1)c1ccccc1`, the figure is 1.59% (inactive); as for `COC(=O)[C@@]1(Cc2ccc(OC)cc2)[C@H]2c3cc(C(=O)N(C)C)n(CCO)c3C[C@H]2CN1C(=O)c1ccccc1`, -4.08% (inactive); as for `O=C1C(Cl)=C(NC2CCc3ccccc32)C(=O)c2ncccc21` (stereo not drawn), -3.49% (inactive).
On to `O=C(NCc1ccccn1)[C@H]1C[C@@H]1[C@H](NP(=O)(c1ccccc1)c1ccccc1)c1ccccc1`, for which the “activity change, negative = inhibition” value was -0.953% (inactive).
As for `CS(=O)(=O)c1ccc(CNC(=O)[C@@H]2C[C@H]2[C@@H](NP(=O)(c2ccccc2)c2ccccc2)c2ccccc2)cc1`, the figure is -6.13% (inactive).
